Screens as filed in PubChem BioAssay.
PAD4 FP inh: PAD4 (human) enzyme inhibition. recombinant PAD4, RCA probe fluorescence polarization. inhibition, % at 6.36 µM. actives 0.41% (n = 330,000);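 active = percent inhibition above a cutoff equal to the mean of all tested compounds plus 3 SD, cut at about 15% in these data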;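 also: 0% = PAD4 with RCA probe and DMSO and 100% = probe without PAD4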
Fam108B counter: blocks mouse Fam108B hydrolase in RBBP9 counter-screen | recombinant Fam108B, FP-Rh probe fluorescence polarization | inhibition, % at 9.51 µM | actives 0.33% (n = 300,000) | AID 1947;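 active = inhibition above the screen mean inhibition plus 3 SD, computed separately per campaign, cut at about 18% in these data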;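 also: inhibitors lower polarization as less probe binds the enzyme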
GSTO1 inh: counter-screen for RBBP9 inhibitors: inhibitors of human GSTO1. P78417. recombinant GSTO1, activity-based probe fluorescence polarization. inhibition, % at 5.96 µM. actives 1.1% (n = 300,000). AID 1974;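 active = inhibition above the campaign mean inhibition plus 3 SD, cut at about 35% in these data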;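 also: 0% = GSTO1-1 with DMSO and 100% = wells lacking GSTO1-1 enzyme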
Target sequence (P78417 whole entry, looked up): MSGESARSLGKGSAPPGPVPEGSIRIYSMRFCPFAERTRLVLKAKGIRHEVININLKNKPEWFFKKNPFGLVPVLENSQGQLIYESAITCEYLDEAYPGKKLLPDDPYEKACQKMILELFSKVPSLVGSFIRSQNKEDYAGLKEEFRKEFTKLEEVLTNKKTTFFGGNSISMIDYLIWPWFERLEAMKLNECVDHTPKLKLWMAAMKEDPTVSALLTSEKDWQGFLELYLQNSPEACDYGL
PME-1 inh: PME-1 (human) inhibition | Q9Y570 | recombinant PME-1, FP-Rh probe fluorescence polarization | inhibition, % at 5.9 µM | actives 0.53% (n = 320,000) | AID 2130;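 active = inhibition above the campaign mean of all compounds plus 3 SD, cut at about 26% in these data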;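 also: competitive labeling of PME-1 active site by serine hydrolase directed probe; 0% = PME-1 with DMSO and 100% = wells lacking PME-1 enzyme; inhibitors block probe labeling so polarization falls and inhibition rises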
pPAFAH FP inh: pPAFAH (human) enzyme inhibition; Q13093; recombinant pPAFAH, FP-rhodamine probe fluorescence polarization; inhibition, % at 3.39 µM; actives 1.5% (n = 330,000);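 active = inhibition above the mean inhibition across the screen plus 3 SD, cut at about 25% in these data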;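 also: inhibitors block binding of the rhodamine activity-based probe so polarization drops; 0% = enzyme with DMSO and 100% = wells lacking pPAFAH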
pPAFAH confirm: pPAFAH (human) inhibition, confirmed | AID 463230 | recombinant pPAFAH, FP-Rh probe fluorescence polarization | inhibition, % at 3.39 µM | shares compounds with pPAFAH FP inh | actives 72% (n = 2,300);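 active = mean inhibition of the triplicate above the hit cutoff set for the earlier primary screen, cut at about 25% in these data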;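 also: 0% = enzyme with DMSO and 100% = wells lacking pPAFAH enzyme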
An asterisk follows results filed as active; . = no result given. Sampled rows, rich in hits. Any-hit rate of the full collection: about 2.3%.

SMILES	PAD4 FP inh	Fam108B counter	GSTO1 inh	PME-1 inh	pPAFAH FP inh	pPAFAH confirm
CC(C)N(C(=O)[C@H]1C[C@H](CC(=O)NCC23CC4CC(CC(C4)C2)C3)C(=O)N2CCc3c([nH]c4cc(CCC(=O)N(C)C)ccc34)[C@]12C)C(C)C	3.7	.	.	.	45.0*	32.5*
CC(Cc1ccc(O)c(O)c1)C(C)Cc1ccc(O)c(O)c1 (stereo unspecified)	-3.7	5.3	52.4*	-12.8	70.3*	79.0*
CCOC(=O)c1cc(C#N)c(SCC(=O)c2cc(C#N)c(SC)nc2C)[nH]c1=O	-3.6	2.9	2.7	-11.5	13.6	.
COc1ccc(N2CCN(c3nccs3)CC2)cc1	0.9	0.4	0.6	0.0	-2.3	.
CC1=C(C(=O)OCCCBr)C(c2ccc3c(c2)OCO3)NC(=O)N1 (stereo unspecified)	-0.9	3.8	13.8	3.0	42.8*	5.6
CC(C)=CCC/C(C)=C/CNC(=O)C[C@H]1C[C@H](C(=O)N2CCCCC2)[C@@]2(C)c3[nH]c4cc(CCC(=O)N(C)C)ccc4c3CCN2C1=O	3.2	.	.	.	54.7*	42.0*
CCOC(=O)Cc1cc(=O)n2[nH]c(-c3ccc(Cl)cc3)cc2n1	-6.1	4.0	7.3	-5.2	34.6*	7.8
O=C(O)c1ccc(N/N=C/c2ccc(-c3ccccc3Cl)o2)cc1	0.1	7.8	32.2	12.1	45.5*	16.0
O=C(CCN1C(=O)c2ccccc2S1(=O)=O)N1CCN(c2cccc(Cl)c2)CC1	4.7	-2.2	6.2	-0.4	5.7	.
O=C(COC(=O)c1nc(Cl)ccc1Cl)NNC(=O)c1cccs1	1.3	-0.8	2.0	5.7	14.9	.
O=C1CSC(=S)N1/N=C/c1ccc(O)c(O)c1O	0.4	14.5	66.7*	-8.2	67.0*	64.3*
CCc1ccc(C2C(C#N)=C(N)Oc3cc(N)ccc32)cc1 (stereo unspecified)	-5.2	-2.2	-5.8	-20.9	59.0*	4.2
CCc1nc(-c2ccccc2)cc(=O)[nH]1	1.4	-2.6	2.8	1.6	40.1*	3.8
CCSc1nnc(NC(=O)CSc2sc3c(O)cc(=O)[nH]c3c2C#N)s1	-3.9	5.7	21.1	-13.0	39.0*	35.2*
O=C1S/C(=C\C=C\c2ccco2)C(=O)N1c1ccc(O)cc1	-8.8	5.2	24.5	-2.6	36.6*	6.3
C/C(N)=C(/C#N)C(=O)COC(=O)c1cc(C)n(-c2ccc(F)cc2)c1C	3.4	-6.8	2.7	-3.7	36.4*	28.1*
CCN1CCN(C(=O)c2ccc(COc3cccc(Cl)c3)o2)CC1	-1.8	-0.1	0.8	-0.4	5.2	.
Cc1ccc(OCC(=O)N/N=C/C=C/c2ccco2)cc1	1.1	-1.4	8.4	8.3	51.1*	17.1
N#C/C(=N\Nc1ccc(Cl)c(Cl)c1)C(=O)C1CC1	2.2	7.8	-11.5	34.3*	40.9*	40.1*
N#CC1(NC(=O)CSc2nnc(-c3ccccc3F)o2)CCCCC1	-1.4	2.1	3.1	1.6	3.0	.
C/C(=N\NC(=O)C1CC1)c1cccc(NC(=O)c2cccc(Cl)c2)c1	-7.4	4.0	-4.5	1.9	-1.3	.
O=C(O)CSc1cc(C(=O)c2cc(F)ccc2O)cn2c(=O)c3c(-c4ccccc4)csc3nc12	-17.4	-22.3	-37.9	-35.2	53.1*	65.0*
CC(C)CC(NC(=O)c1cccs1)c1nnc(SCc2ccc(Cl)c(Cl)c2)n1C (stereo unspecified)	-2.7	-3.1	4.9	3.3	1.6	.
Cc1ccc(Cl)cc1NC(=O)c1cc2ccccc2cc1O	-2.8	15.7	-16.9	-6.1	35.2*	14.1
NC(=O)c1ccc(-n2nnnc2SCC(=O)c2ccc(O)c(O)c2)cc1	-3.7	-0.8	26.4	2.8	36.8*	66.8*
O=C(O)COc1cccc(/C=C2/SC(=S)N(Cc3ccccc3)C2=O)c1	-3.6	-11.3	-7.8	-8.3	39.9*	32.6*
Oc1cc(NCc2ccc(F)cc2)cc2cccnc12	-15.7	.	.	.	7.3	.
CC(C)(C)OC(=O)C[C@H]1C/C=C\C[C@@H](CC(=O)NCCO)C(=O)N[C@H](C(C)(C)C)COC1=O	-2.7	.	.	.	0.4	.
